From PubChem BioAssay
Anthrax LF prot – Bacillus anthracis LF protease inhibitors, primary screen, biochemical, multiplex microsphere, MLPCN library. Lethal factor (Bacillus anthracis), P15917. multiplex microsphere protease cleavage assay. inhibition, % at 10 µM. actives 0.12% (n = 360,000). AID 588501, 2011; note: plate controls were buffer without enzyme for full effect and enzyme alone for no effect
MazEF act – activators of E. coli MazEF toxin-antitoxin RNase, primary screen, biochemical, fluorescence, uHTS. Endoribonuclease toxin MazF (Escherichia coli (strain K12)), P0AE70. FAM/BHQ RNA-DNA oligo cleavage fluorescence, 5 h. activation, % at 20 µM. actives 0.32% (n = 350,000). AID 504720, 2011; in the data active = activation above about 50%
Target sequence (P0AE70 whole entry, looked up): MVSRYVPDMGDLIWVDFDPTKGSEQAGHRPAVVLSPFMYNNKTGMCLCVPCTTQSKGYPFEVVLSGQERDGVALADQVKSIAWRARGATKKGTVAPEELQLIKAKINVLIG
Autofluor counter – flagged as autofluorescent in microsphere protease counterscreen; actives 3.1% (n = 360,000); fluorescence intensity (test concentration not listed); compound autofluorescence counterscreen, microsphere flow cytometry; stronger effect = higher value; in the data active = fluorescence intensity above about 16000; inconclusive = no clear call, values can overlap the other calls
BoNT A protease – BoNT/A light chain protease inhibitors, primary screen, biochemical, flow cytometry, MLPCN library; multiplex microsphere protease substrate cleavage; Botulinum neurotoxin type A light chain protease (Clostridium botulinum A str. ATCC 3502); AID 588499, 2011; inhibition, % at 10 µM; actives 0.17% (n = 360,000); note: plate controls were buffer without enzyme for full effect and enzyme alone for no effect
BoNT F protease – BoNT/F light chain protease inhibitors, primary screen, biochemical, flow cytometry, MLPCN library; Botulinum neurotoxin type F light chain protease (Clostridium botulinum); Multiplex microsphere protease cleavage assay; inhibition, % at 10 µM; actives 0.22% (n = 360,000); AID 588497, 2011; in the data active = inhibition above about 35%, passing the limit was not always enough; inconclusive = no clear call, values can overlap the other calls; note: plate controls were buffer without enzyme for full effect and enzyme alone for no effect
BH1578 lux ind – inducers of Vibrio cholerae quorum light production without autoinducers, primary screen, BH1578 luxS cqsA deficient, single point. actives 0.16% (n = 350,000). AID 588436, 2011. V. cholerae BH1578 lux reporter, luminescence, 6 h. activation, % at 18.7 µM; in the data active = activation mostly above about 9.7%, no sharp cut-off; inconclusive = no clear call, values can overlap the other calls; inactive = mostly below about 3.7%
* marks the source's active call; other numbers are inactive results; i = inactive; ? = inconclusive; / = not tested or not shown; + = active, no number. This is a sample that favours compounds with a hit; in the whole collection about 3.9% have one here. Cut-off read from the data, not from the text of the source, unless noted: active = inhibition above about 30%; inconclusive = no clear call, values can overlap the other calls; inactive = below that.

SMILES	Anthrax LF prot	MazEF act	Autofluor counter	BoNT A protease	BoNT F protease	BH1578 lux ind
CCN(CC)C(=O)C1=C(C)NC(=O)NC1c1c(F)cccc1Cl (centres undefined)	-4	5	16958*	-1	-7	-2
CC[C@H](C)[C@@H](CO)NC(=O)[C@H]1O[C@@H](n2ccc(N)nc2=O)[C@H](O)[C@@H]1O	-5	/	6049	0	4	/
CC(C)c1ccc2c(c1)C(c1cccs1)=NNC(c1ccncc1)=N2	-1	5	4586	0	2	0
COc1ccccc1NC(=O)C1CCCCN1S(=O)(=O)c1ccc(F)cc1 (centres undefined)	-2	-5	16434*	1	3	i
CC1CCC(NC(=O)C(Cc2ccccc2)n2cccc2)CC1 (centres undefined)	-17	8	4432	-1	-4	-2
C[C@H](CO)N1C[C@H](C)[C@H](CN(C)C(=O)Nc2ccccc2)OCc2cnnn2CCCC1=O	-2	1	3645	0	-1	2
COc1ccccc1CCC(=O)N1CCN(S(=O)(=O)c2cc(C(F)(F)F)ccc2Cl)CC1	2	2	3981	0	-8	-1
Cc1nc2nc(C)n(CCN3CCOCC3)c(=O)c2c(-c2cccc([N+](=O)[O-])c2)c1C(=O)CCCCCCCCCCN1CCC(c2ccccc2)(c2ccccc2)CC1	-12	26	4687	-1	-55	i
O=C(CCN1CCCCC1)c1ccccc1	1	5	16441*	?	1	0
CN(C)C(=O)CSc1nnc(CCNC(=O)OC(C)(C)C)o1	-3	4	22750*	0	4	2
Clc1ccc(-n2ncc3c(NCc4ccccn4)ncnc32)cc1	-21	-6	19639*	7	10	-6
NC(=S)Nc1cc2ccccc2c2ccccc12	-3	-1	19680*	?	-1	i
COc1ccc(S(=O)(=O)N(CC(=O)NC2CCCCC2)c2ccc(F)cc2)cc1	-1	1	5944	-1	0	-2
CCOCCCNC(=O)c1c[nH]c2ccc(C)cc2c1=O	0	0	22538*	-1	-1	i
O=S(=O)(c1ccccc1)N1CCN(c2ncccn2)CC1	-5	-9	22296*	0	1	-2
O=C(O)CCNC(=O)CCCn1nnc2ccccc2c1=O	-11	4	20247*	-19	-95	0
N#C/C(=C\c1c(Cl)cccc1Cl)c1nc2ccccc2[nH]1	4	7	4403	0	-6	i
Cc1ccc2cc(CN(Cc3nnnn3C3CCCC3)C3CCCCC3)c(=O)[nH]c2c1C	2	2	5570	3	26	-2
Cc1cc(Oc2ccccc2)nc(SCC(=O)Nc2ccc(Cl)cc2Cl)n1	-2	-2	18063*	?	-11	0
CCOc1cccc2cc(-c3csc(NC(=O)CCC(=O)NCCN4CCCCC4C)n3)c(=O)oc12 (centres undefined)	6	9	4086	0	-8	0
C[C@H](N)c1nnc(SCC(=O)c2ccc(Cl)cc2)o1	1	0	16731*	-1	-1	0
COc1ccc(-c2cc(-c3ccccc3)nc(-c3ccc4c(c3)NC(=O)CO4)c2)cc1	0	-31	19614*	?	2	i
COc1ccc(CCNC(=O)CSc2ncn[nH]2)cc1	-9	3	19819*	6	5	-1
CNc1sc(C(=O)c2ccc(F)cc2)c(N)c1-c1nc2ccccc2s1	21	14	18218*	19	8	-1
COc1cccc(C2C(C(=O)Nc3ccc(C)cc3C)=C(C)Nc3ncnn32)c1OC (centres undefined)	-2	12	19983*	1	2	-11
SMILES	Anthrax LF prot	MazEF act	Autofluor counter	BoNT A protease	BoNT F protease	BH1578 lux ind
N=c1n(CCN2CCCC2)c2ccccc2n1CC(O)c1ccco1 (centres undefined)	1	7	21466*	4	4	i
CCOC(=O)C1(CCOc2ccccc2)CCN(Cc2ccc(O)c(OC)c2)CC1	-6	5	4934	-1	19	i
CC(C)NS(=O)(=O)c1ccc(OCC(=O)NCCC2=CCCCC2)cc1	-1	-3	11035	0	0	i
CC1(C)CC(=O)C=C(Nc2ccc(Cl)c(Br)c2)C1	-4	-11	4073	-3	7	-2
O=C(CCCn1c(SCC(=O)NC2CCCCC2)nc2ccccc2c1=O)NCC1CCCO1 (centres undefined)	-3	2	21817*	0	-1	0
COc1ccc(C)cc1NC(=O)NC1CCCCCCC1	1	0	5115	0	4	-2
CCOc1ccc(NC(=O)c2ccc(F)c(S(=O)(=O)N3CCN(c4ccccn4)CC3)c2)cc1	-2	-1	16376*	?	1	i
Cn1cc(-c2csc(C(C)(O)c3cccnc3)n2)cn1 (centres undefined)	-6	/	3353	-1	-7	0
Clc1ccc2oc(-c3cccnc3NCc3ccccc3)nc2c1	3	-2	19024*	4	2	i
N#Cc1nc(-c2cccs2)oc1N1CCN(c2ccccc2)CC1	-3	2	20556*	-3	-5	-2
CCOc1ccc(-c2nnc(-c3cccs3)o2)cc1	-3	-7	4323	-1	-15	i
C=CCN1C(=O)C(C)(C)Nc2ccccc21	3	-2	20000*	?	1	i
COC(=O)c1ccccc1NC(=O)NC1CCCC1	-1	-5	2246	0	0	0
Cc1ccc(Cn2c(-n3nc(C)cc3C)nc3c2c(=O)[nH]c(=O)n3C)cc1	-5	2	22348*	3	3	1
CCOc1ccc(CCNC(=O)C2CC(=O)N(Cc3ccc(OC)cc3)C2)cc1OCC (centres undefined)	-2	5	5507	2	2	-11
CCCCNC(=S)N(C)/N=C/c1c(F)c(F)c(F)c(F)c1F	-1	1	2090	0	10	0
CS(=O)(=O)N(CC(=O)N1CCOCC1)c1ccc(Cl)cc1	-13	10	4056	-1	-12	i
CN(N=Nc1ccc([N+](=O)[O-])cc1)c1ccccc1	1	+	2596	-1	-1	i
CC1CCN(C(=O)CSc2nnc(CN3CCOCC3)n2-c2ccccc2)CC1	0	-4	21833*	-3	-4	0
NC(=O)CSc1nnc(-c2ccc(S(=O)(=O)N3CCCC3)cc2)n1CC1CCCO1 (centres undefined)	-1	6	10194	0	2	0
